Source: PubChem BioAssay (National Center for Advancing Translational Sciences (NCATS))
HP1b chromo inh = inhibitors of HP1-beta chromodomain binding to methylated histone tails | Potency, µM (doses to about 114 µM), most hits filed as inhibitors | AlphaScreen HP1-beta / biotin-H3K9me3 peptide binding | actives 0.56% (n = 390,000); further: nearly all actives have a fitted effect of over 70% in size
Target sequence (P83916 whole entry, looked up): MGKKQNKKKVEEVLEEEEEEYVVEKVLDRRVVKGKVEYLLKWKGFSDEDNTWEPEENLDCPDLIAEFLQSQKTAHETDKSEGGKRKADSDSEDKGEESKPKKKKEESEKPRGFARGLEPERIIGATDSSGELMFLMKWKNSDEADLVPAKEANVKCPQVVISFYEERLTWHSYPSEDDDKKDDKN
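AlphaScreen: HP1-beta (50 nM) preformed 30 min with biotin-H3(1-18)K9me3 peptide (50 nM) in PBS pH 7.4, 0.01% Tween-20. Compound added for 30 min at RT, then streptavidin donor/nickel chelate acceptor beads (10 ug/mL) for 30 min.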
JMJD2A Tudor = inhibitors of human JMJD2A Tudor domain; O75164; AlphaScreen JMJD2A-Tudor / H3K4me3 peptide binding; Potency, µM (highest dose often 114 µM), usual class: inhibitors; actives 4.4% (n = 390,000); further: nearly all actives have a fitted effect of over 50% in size
PLK1 PBD inh = PLK1 (human) polo-box domain binding inhibition | Plk1 PBD binding of FITC phosphopeptide, fluorescence polarization | Potency, µM, hits mostly inhibitors | actives 2.8% (n = 360,000) | AID 720504; further: series mostly up to about 57 µM; nearly all actives have a fitted effect of over 65% in size
BAZ2B block = BAZ2B (human) inhibition; AlphaScreen BAZ2B-H3K14Ac peptide displacement; Potency, µM (titrated, usually from 114 µM), most hits filed as inhibitors; actives 4.4% (n = 360,000); AID 504333; further: nearly all actives have a fitted effect of over 60% in size
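Compounds, titrated to a top concentration of 110 uM, were incubated 30 min at room temperature with preformed BAZ2B/acetyl-K14 H3 peptide complex (50 nM each). Proximity signal was measured by AlphaScreen after 20 min with beads.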
VDR inhibitor = inhibitors of human vitamin D receptor | P11473 | VDR-SRC2-3 peptide fluorescence polarization, 2 h | Potency, µM, most hits filed as inhibitors | actives 0.93% (n = 400,000)
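Reagent solutions, kept cold and dark, are dispensed first; compounds are then pinned in at 23 nl, plates briefly spun, and incubated 2 h at ambient temperature. Inhibition of VDR–SRC2-3 peptide binding is read by fluorescence polarization.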
L3MBTL1 inh = blocks human L3MBTL1; AlphaScreen L3MBTL1–H3K9me1 peptide binding; Potency, µM (doses to about 57.1 µM), actives largely listed as inhibitors; AID 485360; actives 0.66% (n = 230,000); further: nearly all actives have a fitted effect of over 60% in size
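First, the protein-peptide complex forms for 30 min at room temperature (L3MBTL1 50 nM, biotinylated H3K9me1 peptide 75 nM). Next, compounds are pin-transferred and incubated 30 min. Finally, AlphaScreen beads are added and read after 30 min.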
12-hLO 8HQ R1 = 12-hLO (human) inhibition, 8HQ series round 1; shares compounds with BAZ2B block; purified 12-hLO, cuvette UV 234 nm product formation; Potency, µM, hits mostly inhibitors; actives 60% (n = 35);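 active means compounds that slowed 12-hLO product formation enough to yield a measured IC50 potency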
JMJD2E inh-1 = JMJD2E demethylase inhibition by 8HQ compounds; shares compounds with BAZ2B block; JMJD2E demethylase, FDH-coupled NADH fluorescence; Potency, µM (series often up to 57 µM), hits mostly inhibitors; actives 89% (n = 130)
ME-1 growth = reduces ME-1 leukemia cell proliferation | actives 20% (n = 140) | ME-1 cell proliferation, ATP luminescence, 48 h | shares compounds with BAZ2B block | Potency, µM (top dose mostly 56.1 µM), hits mostly inhibitors
JMJD2E inh-2 = confirmation of inhibitors of human JMJD2E demethylase. AID 2677. shares compounds with JMJD2A Tudor. actives 93% (n = 140). Recombinant JMJD2E, FDH-coupled NADH fluorescence (FDH is formaldehyde dehydrogenase). Potency, µM (highest dose often 56.8 µM), hits mostly inhibitors
FDH counter = FDH (Pseudomonas putida) inhibition counter-screen. AID 2680. Potency, µM (series often up to 56.7 µM), most hits filed as inhibitors. FDH enzyme assay, NADH fluorescence kinetic. actives 10% (n = 140). shares compounds with JMJD2A Tudor
Target sequence (P46154 whole entry, looked up): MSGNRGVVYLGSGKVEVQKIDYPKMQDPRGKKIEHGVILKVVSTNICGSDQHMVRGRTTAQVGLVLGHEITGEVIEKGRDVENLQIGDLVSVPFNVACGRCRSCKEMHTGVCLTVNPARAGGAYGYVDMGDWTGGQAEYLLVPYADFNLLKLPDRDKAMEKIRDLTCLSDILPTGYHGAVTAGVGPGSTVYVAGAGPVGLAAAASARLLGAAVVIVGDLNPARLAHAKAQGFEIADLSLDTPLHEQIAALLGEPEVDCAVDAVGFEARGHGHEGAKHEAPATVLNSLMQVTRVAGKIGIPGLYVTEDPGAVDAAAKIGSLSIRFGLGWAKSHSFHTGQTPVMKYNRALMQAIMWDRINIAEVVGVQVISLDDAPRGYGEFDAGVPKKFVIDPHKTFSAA
Numbers stand for hits; n = inactive; u = inconclusive; x = no result given; ! = not confirmed by another sample; [ ] = another dose, or the depositor's remark. Compounds with a hit are over-represented: about 6.9% of the library has one in this group of screens. Unless noted, the call rests on the fitted dose curve; in most records, active means well fitted curve in the direction sought with a large enough effect; inconclusive means small, poorly fitted or top-dose-only effect, or another doubt; inactive means no such curve, though single readings can be large; an effect the other way counts as inactive or inconclusive.

SMILES	HP1b chromo inh	JMJD2A Tudor	PLK1 PBD inh	BAZ2B block	VDR inhibitor	L3MBTL1 inh	ME-1 growth	others
COc1cc(NS(=O)(=O)c2cc3[nH]c(=O)[nH]c3cc2C)cc(OC)c1OC	n	n	x	n	n	x	x
COc1ccc(CCNC(=O)C(=O)Nc2ccc(C)cc2)cc1OC	n	n	x	n	n	x	x
CCC(=O)NC(c1cccs1)c1cc([N+](=O)[O-])c2cccnc2c1OC (stereo not drawn)	x	x	x	u	x	n	x	12-hLO 8HQ R1=n;JMJD2E inh-1=4.6µM
COCCCN1CCN(C2Cc3ccccc3Sc3ccc(Cl)cc32)CC1 (stereo not drawn)	n	22µM	n	u	n	n	n
CCc1sc(N)nc1-c1ccccc1	n	n	n	u	n	n	n
Cn1cccc1C(=O)N1CCC2(CCN(Cc3ccncc3)CC2)CC1	x	x	x	x	n	x	x
COc1ccc(NC(=O)CC2C(=O)N(c3ccc(F)cc3)C(=O)N2Cc2cccnc2)cc1 (stereo not drawn)	n	n	x	n	n	x	x
Fc1ccccc1-c1nc2ncccc2o1	n	n	n	n	n	n	x
COc1cccc2c1C(=O)c1c(O)c3c(c(O)c1C2=O)C[C@@](O)(C(C)=O)C[C@@H]3O[C@H]1C[C@H](N)[C@H](O)[C@H](C)O1	n	u	u	35µM	u	n	0.25µM
O=c1c(O)cccc2cc(O)c(O)c(O)c12	u	0.89µM	8.4µM	0.79µM	20µM!	0.56µM	u
Cc1ccccc1CN1CCN(S(C)(=O)=O)CC1	n	n	n	n	n	n	x
O=C1c2ccccc2C(=O)c2c(Nc3ccc(CCO)cc3)ccc(O)c21	8.9µM	8.9µM	n	1.8µM	u	5.6µM	u
O=C(c1cc(-c2ccncc2)nc2ccc(Br)cc12)N1CCN(Cc2ccc3c(c2)OCO3)CC1	n	n	n	n	n	n	x
COc1ccc(CC(=O)N2CCOCC2)cc1OC	n	n	n	n	n	n[11.4 µM]	x
C[C@H](N)C(=O)NCC(=O)N[C@H]1CSSC[C@@H](C(=O)O)NC(=O)[C@H](CO)NC(=O)[C@H]([C@@H](C)O)NC(=O)[C@H](Cc2ccccc2)NC(=O)[C@H]([C@@H](C)O)NC(=O)[C@H](CCCCN)NC(=O)[C@H](Cc2c[nH]c3ccccc23)NC(=O)[C@H](Cc2ccccc2)NC(=O)[C@H](Cc2ccccc2)NC(=O)[C@H](CC(N)=O)NC(=O)[C@H](CCCCN)NC1=O	x	x	x	x	n	x	x
C/C(=N\NC(=O)CN(c1ccc(C)cc1)S(C)(=O)=O)c1cccs1	n	n	n	n	n	n	x
O=C(O)c1ccc(-c2cccc(Cl)c2)o1	n	n	n	x	n	x	x
CCC(=O)NC(c1ccc(C)cc1)c1cc(Cl)c2cccnc2c1O (stereo not drawn)	n	n	x	x	n	n	x	12-hLO 8HQ R1=n;JMJD2E inh-1=n;JMJD2E inh-2=n;FDH counter=n
CCOc1ccccc1NC(=O)N(Cc1ccc(C)o1)C1CCN(C(C)=O)CC1	n	n	x	n	n	x	x
Nc1c(C(=O)NCC2CCCO2)sc2nc3c(c(-c4ccco4)c12)CC/C3=C\c1ccco1 (stereo not drawn)	u	2µM	u	8.9µM	u	3.2µM	u
Cc1ccc(Cl)cc1NC(=S)N(CCN(C)C)C(C)c1ccccn1 (stereo not drawn)	n	n	n	x	n	x	n
Oc1ccc(CNc2ccccc2F)c2cccnc12	1.41µM	79.4µM	3.36µM	14.1µM	u	8.91µM	x	JMJD2E inh-1=5.76µM;JMJD2E inh-2=1.41µM;FDH counter=n
CC(=O)NC(c1ccco1)c1cc(Cl)c2ccc(Cl)nc2c1O (stereo not drawn)	n	n	x	n	n	n	x	12-hLO 8HQ R1=n;JMJD2E inh-1=n
Brc1ccc(Cn2c(-c3ccc(Br)o3)nc3ccccc32)o1	n	n	n	13µM	n	n	u
COc1ccc(CNC(=O)Cn2c(=O)cc(-c3ccccc3)c3c(C)nn(C)c32)cc1	n	n	x	n	n	x	x
SMILES	HP1b chromo inh	JMJD2A Tudor	PLK1 PBD inh	BAZ2B block	VDR inhibitor	L3MBTL1 inh	ME-1 growth	others
CCN(CC)CCNC(=O)C(=O)NCC(c1cccnc1)N1CCN(c2ccc(F)cc2)CC1 (stereo not drawn)	n	n	x	n	n	x	x
O=C(C=Cc1ccccc1)c1cc(Br)ccc1O	n	n	n	x	u	x	x
COCc1cc(O)c(O)c(O)c1-c1c(COC)cc(O)c(O)c1O	x	x	x	x	16µM	x	n
O=C(O[C@@H]1OC2COC(=O)c3cc(O)c(O)c(O)c3-c3c(cc(O)c(O)c3O)C(=O)O[C@@H]([C@H]1O)[C@@H]2O)c1cc(O)c(O)c(O)c1	n	x	9.5µM	0.79µM	n	0.1µM	u
CCC(=O)NC(c1ccc(Br)o1)c1cc(Cl)c2cccnc2c1O (stereo not drawn)	x	n	x	x	x	x	x	12-hLO 8HQ R1=n;JMJD2E inh-1=10µM;JMJD2E inh-2=10µM;FDH counter=n
O=[N+]([O-])c1cc2c(cc1/C=N/n1c(-c3ccccn3)n[nH]c1=S)OCO2	u	4µM	u	7.1µM	n	u	u
Cc1cccc(NC(=S)N(CCN(C)C)C(C)c2ccccn2)c1 (stereo not drawn)	n	n	n	56µM	n	x	n
CC(C)(c1cc(Br)c(O)c(Br)c1)c1cc(Br)c(O)c(Br)c1	n	89µM	27µM	56µM	n	n	n
CO[C@H]1C[C@@H]2CC[C@@H](C)[C@@](O)(O2)C(=O)C(=O)N2CCCC[C@H]2C(=O)O[C@H]([C@H](C)C[C@@H]2CC[C@@H](O)[C@H](OC)C2)CC(=O)[C@H](C)/C=C(/C)[C@@H](O)[C@@H](OC)C(=O)[C@H](C)C[C@H](C)C=C/C=C\C=C/1C	n	n	x	x	n	x	x
CC(=O)NC(c1ccco1)c1cc(F)c2cccnc2c1O (stereo not drawn)	n	56µM	x	20µM	n	14µM	x	12-hLO 8HQ R1=5µM;JMJD2E inh-1=29µM
CC(C)NC[C@H]1CCc2cc(CO)c([N+](=O)[O-])cc2N1	x	x	x	x	n	x	x
CCCOc1ccc(/C=N/NC(=O)CN2CCCCC2)cc1OCC	n	n	n	n	n	n	x
CCN(CC)CCOC(=O)c1ccc(NC(=O)CSc2nnc(-c3cccs3)n2CC)cc1	n	n	n	x	n	x	x
CCOC(=O)C1CCN(S(=O)(=O)c2ccc3c(c2)NC(=O)C(C)S3)CC1 (stereo not drawn)	n	n	n	n	n	x	x
CC(=O)NC(c1cccs1)c1cc(F)c2cccnc2c1O (stereo not drawn)	n	79µM	x	25µM	n	u	x	12-hLO 8HQ R1=2µM;JMJD2E inh-1=29µM
